Inconclusive results are not listed. Calls of active or inactive are those of the source. Unless noted, the call rests on the fitted dose curve; in most records, active means well fitted curve in the direction sought with a large enough effect; inconclusive means small, poorly fitted or top-dose-only effect, or another doubt; inactive means no such curve, though single readings can be large; an effect the other way counts as inactive or inconclusive.
What was measured:
[1] = molecular target: Lysosomal acid glucosylceramidase (Homo sapiens) (UniProt P04062); assay: Glucocerebrosidase-p2 (AID 348; in the data active means potency below about 10 µM; further: potency means the concentration at half of the fitted maximal effect); settings: purified GBA, blue fluorogenic substrate, 40 min
Lysosomal acid glucosylceramidase (Homo sapiens), sequence (P04062 whole entry, looked up): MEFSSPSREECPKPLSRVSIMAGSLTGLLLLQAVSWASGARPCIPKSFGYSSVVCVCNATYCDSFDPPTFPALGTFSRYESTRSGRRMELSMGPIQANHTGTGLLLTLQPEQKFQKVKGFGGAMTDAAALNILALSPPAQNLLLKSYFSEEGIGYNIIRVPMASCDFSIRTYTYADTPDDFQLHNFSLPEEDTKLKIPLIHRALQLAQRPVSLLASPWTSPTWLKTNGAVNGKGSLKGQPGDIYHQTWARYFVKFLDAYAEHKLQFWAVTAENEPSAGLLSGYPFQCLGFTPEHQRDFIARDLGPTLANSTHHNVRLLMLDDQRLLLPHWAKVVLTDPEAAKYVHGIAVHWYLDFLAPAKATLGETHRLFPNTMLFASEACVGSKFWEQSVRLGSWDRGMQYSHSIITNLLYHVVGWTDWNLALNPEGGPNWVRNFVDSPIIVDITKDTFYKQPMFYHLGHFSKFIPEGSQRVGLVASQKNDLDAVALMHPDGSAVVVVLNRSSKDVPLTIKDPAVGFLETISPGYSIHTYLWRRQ
Procedure, shortened: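 Normal human glucocerebrosidase (0.2 nM) with blue fluorogenic substrate (80 uM final) in citrate/phosphate pH 5.9 with 10mM sodium taurocholate, 0.01% tween-20; 40 min RT, NaOH/glycine stop; fluorescence Ex 365/Em 440; AC50 from a titration from 0.6 nM upwards.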

[2] = AP1 Signaling Pathway (AID 357; active means well fitted curve in either direction with a large enough effect, not every such curve was filed as active;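 further: ME-180 reporter cells stimulated with EGF at its EC50 level; on the % scale 0 is the no-effect control and ±100 the full control effect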); settings: ME-180 AP-1-bla reporter, EGF-induced, beta-lactamase ratio, 5 h; at 7.69 µM (top of the series) unless noted
Procedure, shortened: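 Titration-series screen for positive or negative modulators of EC50 EGF-induced signaling in ME-180 cells carrying an AP-1-driven beta-lactamase reporter. After 5 hours at 37 degrees Celsius, CCF4 460nm/530nm emission ratio gave %Activity; AC50 values derived.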

[3] = molecular target: Cytochrome P450 1A2 (Homo sapiens) (UniProt P05177); assay: p450-cyp1a2 (AID 410; calls by dose curve; further: potency means the concentration at half of the fitted maximal effect;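 on activity change, negative = inhibition: -100% = full effect of reference inhibitor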); settings: recombinant CYP1A2, luciferin-ME demethylation, luminescence; series mostly up to 57 µM
Cytochrome P450 1A2 (Homo sapiens), sequence (P05177 whole entry, looked up): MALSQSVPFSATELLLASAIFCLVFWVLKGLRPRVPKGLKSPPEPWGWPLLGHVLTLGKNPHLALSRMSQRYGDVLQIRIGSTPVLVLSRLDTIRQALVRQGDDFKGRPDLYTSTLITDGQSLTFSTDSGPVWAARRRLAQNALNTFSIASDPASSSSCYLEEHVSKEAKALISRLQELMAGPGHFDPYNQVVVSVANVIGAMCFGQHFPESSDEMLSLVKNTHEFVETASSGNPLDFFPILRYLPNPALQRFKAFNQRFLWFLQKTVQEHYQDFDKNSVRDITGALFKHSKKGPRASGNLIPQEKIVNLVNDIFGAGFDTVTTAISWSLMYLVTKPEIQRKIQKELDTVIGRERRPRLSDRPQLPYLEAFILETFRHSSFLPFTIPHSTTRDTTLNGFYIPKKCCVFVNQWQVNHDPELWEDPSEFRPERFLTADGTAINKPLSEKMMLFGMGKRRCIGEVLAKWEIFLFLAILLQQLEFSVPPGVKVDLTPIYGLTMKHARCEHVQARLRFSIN
Procedure, shortened: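 20nM CYP1A2, 100uM Luciferin-ME (=Km), 100mM KPO4; cpd 10 min RT; +NADPH regen, 60 min RT; stop/detect 20 min; luminescence. Normalized to furafylline 57 uM = full inhibition.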

[4] = molecular target: Glucocorticoid receptor (Homo sapiens) (UniProt P04150); assay: GR-EFC Redistribution (AID 451; calls by dose curve; further: potency means the concentration at half of the fitted maximal effect); settings: CHO-K1 GR-EFC translocation, beta-gal luminescence, 2 h
Glucocorticoid receptor (Homo sapiens), sequence (P04150 whole entry, looked up, the tested form may be a part): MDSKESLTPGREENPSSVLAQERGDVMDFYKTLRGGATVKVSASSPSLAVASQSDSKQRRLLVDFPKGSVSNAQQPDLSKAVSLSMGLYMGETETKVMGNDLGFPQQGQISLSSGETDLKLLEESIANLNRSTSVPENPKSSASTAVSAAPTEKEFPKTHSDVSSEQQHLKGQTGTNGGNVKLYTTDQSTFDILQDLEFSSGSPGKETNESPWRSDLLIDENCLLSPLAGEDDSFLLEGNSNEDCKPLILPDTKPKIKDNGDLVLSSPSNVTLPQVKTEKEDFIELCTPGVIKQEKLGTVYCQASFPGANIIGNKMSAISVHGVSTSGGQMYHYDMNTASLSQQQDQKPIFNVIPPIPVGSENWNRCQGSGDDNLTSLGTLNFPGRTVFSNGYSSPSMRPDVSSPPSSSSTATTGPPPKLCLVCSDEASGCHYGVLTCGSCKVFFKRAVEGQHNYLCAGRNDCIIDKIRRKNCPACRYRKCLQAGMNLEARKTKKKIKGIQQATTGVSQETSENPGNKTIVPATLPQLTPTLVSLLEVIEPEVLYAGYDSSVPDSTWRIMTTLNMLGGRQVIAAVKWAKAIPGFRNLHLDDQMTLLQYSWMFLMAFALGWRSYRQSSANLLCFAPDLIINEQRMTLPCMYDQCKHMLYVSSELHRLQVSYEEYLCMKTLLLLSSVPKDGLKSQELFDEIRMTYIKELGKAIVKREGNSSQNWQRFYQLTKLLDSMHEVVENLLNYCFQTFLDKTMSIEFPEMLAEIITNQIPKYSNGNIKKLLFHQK
Procedure, shortened: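 Translocation of GR-ED fusion to nuclear EA restores b-gal, read by luminescence after 1 h room-temperature detection. Engineered CHO-K1 biosensor cells, 1,000/well, exposed 2 h at 37 C to titrations up to 46 uM final.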

[5] = molecular target: Mitogen-activated protein kinase 10 (Mus musculus) (UniProt Q61831); assay: JNK3 AlphaScreen Assay (AID 530; active means well fitted curve in either direction with a large enough effect, not every such curve was filed as active;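 further: kinase came from lysate of stimulated human HepG2 cells; signal reports phosphorylation of biotinylated GST-cJun 1-79 at Ser73 with 10 µM ATP; on the % scale 0 is the no-effect control and ±100 the full control effect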); settings: JNK3 lysate, c-Jun phosphorylation; series mostly up to 57.1 µM
Procedure, shortened: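 Kinase buffer: 20 mM Tris-HCl pH 7.6, 10 mM MgCl2, 1 mM DTT, 0.1 mM Na3VO4, 0.01% Tween-20; ATP 10 uM. Substrate biotin-GST-cJun(1-79), enzyme from activated HepG2 lysates. Detection by Ser73 phospho-antibody AlphaScreen.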

[6] = molecular target: 3',5'-cyclic-AMP phosphodiesterase 4B (Homo sapiens) (UniProt Q07343); assay: qHTS Assay for Inhibitors of PDE-IV (AID 607; active means well fitted activation curve with a large enough effect in the main read-out, with a control signal flat, not every such curve was filed as active; further: % of control where 0% means no effect); settings: HEK293 ACTOne CNG channel cells, membrane potential fluorescence; series mostly up to 22.9 µM
3',5'-cyclic-AMP phosphodiesterase 4B (Homo sapiens), sequence (Q07343 whole entry, looked up): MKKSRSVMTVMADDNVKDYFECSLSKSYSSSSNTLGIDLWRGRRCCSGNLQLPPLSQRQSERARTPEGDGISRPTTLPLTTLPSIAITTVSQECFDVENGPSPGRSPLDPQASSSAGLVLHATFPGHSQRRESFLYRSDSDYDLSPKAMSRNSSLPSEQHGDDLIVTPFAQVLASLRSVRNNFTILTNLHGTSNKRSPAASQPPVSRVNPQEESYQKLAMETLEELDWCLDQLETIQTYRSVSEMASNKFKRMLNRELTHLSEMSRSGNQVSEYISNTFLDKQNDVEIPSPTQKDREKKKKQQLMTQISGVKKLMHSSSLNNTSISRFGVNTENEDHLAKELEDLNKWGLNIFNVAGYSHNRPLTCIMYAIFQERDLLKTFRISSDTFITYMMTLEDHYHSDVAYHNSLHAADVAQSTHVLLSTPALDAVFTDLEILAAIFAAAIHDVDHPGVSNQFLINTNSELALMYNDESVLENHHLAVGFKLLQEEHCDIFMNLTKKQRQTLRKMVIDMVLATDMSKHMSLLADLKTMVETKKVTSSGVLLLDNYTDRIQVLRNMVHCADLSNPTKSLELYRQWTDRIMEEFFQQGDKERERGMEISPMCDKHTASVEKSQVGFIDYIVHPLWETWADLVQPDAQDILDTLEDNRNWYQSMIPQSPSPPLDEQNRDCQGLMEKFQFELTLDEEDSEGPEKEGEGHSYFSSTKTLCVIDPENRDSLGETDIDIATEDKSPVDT
Procedure, shortened: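 HEK293 ACTOne cells with CNG channel (1000/well), endogenous PDE4; membrane potential dye, compounds up to 22.9 uM final. Fluorescence Ex 535/Em 590; RO 20-1724 (100 uM final) as reference.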

[7] = qHTS Assay for Lipid Storage Modulators (AID 1519; calls by dose curve); settings: Drosophila S3 cells, BODIPY lipid droplet/cell ratio, laser cytometry, cells loaded with oleic acid; for activity change, negative = inhibition: at 57.5 µM (top of the series)
Procedure, shortened: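 Cells seeded at 5,000 per well were treated with compounds over a concentration series and loaded with oleic acid (400 uM, as added). Lipid droplet fluorescence (488 nm excitation, 500-530 nm channel) was read by laser-scanning cytometry and normalized to 20 uM Triacsin C.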

[8] = Counterscreen qHTS for small molecule stabilizers of the endoplasmic reticulum resident proteome: GLuc-NoTag assay (AID 1508627); settings: Gaussia luciferase NoTag secretion counterscreen, luminescence, thapsigargin 100 nM for final 4 h; series mostly up to 76.4 µM;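 further: SH-SY5Y cells given compound then 100 nM thapsigargin to empty ER calcium; 0% = thapsigargin alone and -100% = DMSO vehicle control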
Procedure, shortened: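 Counterscreen line: SH-SY5Y-GLuc-NoTag cells, treated with compound 19 hr before a 4 hr, 100 nM thapsigargin calcium depletion. Secreted Gaussia luciferase in the medium was measured by luminescence after coelenterazine was added (0.07x final), with cells unlysed.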

[9] = Cell Viability qHTS for small molecule stabilizers of the endoplasmic reticulum resident proteome (AID 1508629); settings: cell viability counter-screen, 100 nM thapsigargin for final 4 h;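 further: human SH-SY5Y neuroblastoma cells carrying the GLuc-SERCaMP reporter; compound exposure about 46 h in total before the viability read; on the % scale 0 is the no-effect control and ±100 the full control effect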
[10] = NFAT Signaling Pathway (AID 444; active means well fitted curve in either direction with a large enough effect, not every such curve was filed as active;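 further: carbachol stimulus at about its EC50 of 1 µM final; on the % scale 0 is the no-effect control and ±100 the full control effect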); settings: Jurkat NFAT-bla M1, carbachol, beta-lactamase ratio, 5 h; at 7.69 µM (top of the series) unless noted
Procedure, shortened: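 Read-out: CCF4 FRET ratio (460 nm/530 nm) after 1 h RT dye loading, used for %activity and AC50 from titration series. Cells: Jurkat NFAT-β-lactamase/M1 line, treated with compound plus 1 uM carbachol for 5 h, 37 °C.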

[11] = Stat Signaling Pathway (AID 446; active means well fitted curve in either direction with a large enough effect, not every such curve was filed as active); settings: ME-180 (cervical carcinoma) SIE beta-lactamase reporter, IL-6 stimulated, 5 h; at 7.69 µM (top of the series) unless noted
Procedure, shortened: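 Normalization used AC90 stimulation (300 pM IL-6) and AC90 inhibition (125 nM pan-JAK inhibitor at 40 pM IL-6). The underlying signal is SIE-driven beta-lactamase in ME-180 cells after 5 h IL-6 exposure with compound.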

[12] = molecular target: Glucocorticoid receptor (Homo sapiens) (UniProt P04150); assay: GR-GFP Redistribution (AID 450;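 active means compounds whose dose series gives a full or clear partial fitted curve of increased nuclear translocation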; further: potency means the concentration at half of the fitted maximal effect); settings: U2OS GR-GFP nuclear translocation, laser cytometry, 2 h
[13] = molecular target: Cytochrome P450 3A4 (Homo sapiens) (UniProt P08684); assay: qHTS Assay for Activators of Cytochrome P450 3A4 (AID 885); settings: recombinant CYP3A4, Luciferin-PPXE luminescence, 60 min; series mostly up to 57.1 µM; further: nearly all actives have a fitted effect of over 65% in size
Cytochrome P450 3A4 (Homo sapiens), sequence (P08684 whole entry, looked up): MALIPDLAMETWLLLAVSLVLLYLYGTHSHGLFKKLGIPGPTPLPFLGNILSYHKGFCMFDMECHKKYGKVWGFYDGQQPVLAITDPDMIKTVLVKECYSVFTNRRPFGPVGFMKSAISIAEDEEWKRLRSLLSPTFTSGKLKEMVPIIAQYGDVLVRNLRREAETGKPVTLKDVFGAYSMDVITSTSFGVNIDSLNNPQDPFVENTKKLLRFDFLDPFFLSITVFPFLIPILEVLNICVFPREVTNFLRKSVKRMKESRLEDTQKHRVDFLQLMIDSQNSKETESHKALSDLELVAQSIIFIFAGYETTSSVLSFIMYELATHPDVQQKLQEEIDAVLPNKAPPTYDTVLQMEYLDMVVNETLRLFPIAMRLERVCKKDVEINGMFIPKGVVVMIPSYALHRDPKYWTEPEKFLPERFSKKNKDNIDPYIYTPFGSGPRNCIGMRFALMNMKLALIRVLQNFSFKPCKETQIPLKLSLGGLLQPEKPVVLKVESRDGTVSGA
Procedure, shortened: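 Human CYP3A4 dealkylates Luciferin-PPXE to luciferin, which luciferase detection converts to light. Substrate was at its KM (25uM), buffer 200mM KPO4, reaction 60 min at RT.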

[14] = molecular target: Dual specificity protein kinase CLK4 (Homo sapiens) (UniProt Q9HAZ1); assay: qHTS Assay for Inhibitors of CDC-like Kinase 4 (Kinase-Glo Assay) (AID 1770); settings: recombinant Clk4, Kinase-Glo ATP depletion luminescence; series mostly up to 66.7 µM; further: nearly all actives have a fitted effect of over 65% in size; further: potency means the concentration at half of the fitted maximal effect
Dual specificity protein kinase CLK4 (Homo sapiens), sequence (Q9HAZ1 whole entry, looked up): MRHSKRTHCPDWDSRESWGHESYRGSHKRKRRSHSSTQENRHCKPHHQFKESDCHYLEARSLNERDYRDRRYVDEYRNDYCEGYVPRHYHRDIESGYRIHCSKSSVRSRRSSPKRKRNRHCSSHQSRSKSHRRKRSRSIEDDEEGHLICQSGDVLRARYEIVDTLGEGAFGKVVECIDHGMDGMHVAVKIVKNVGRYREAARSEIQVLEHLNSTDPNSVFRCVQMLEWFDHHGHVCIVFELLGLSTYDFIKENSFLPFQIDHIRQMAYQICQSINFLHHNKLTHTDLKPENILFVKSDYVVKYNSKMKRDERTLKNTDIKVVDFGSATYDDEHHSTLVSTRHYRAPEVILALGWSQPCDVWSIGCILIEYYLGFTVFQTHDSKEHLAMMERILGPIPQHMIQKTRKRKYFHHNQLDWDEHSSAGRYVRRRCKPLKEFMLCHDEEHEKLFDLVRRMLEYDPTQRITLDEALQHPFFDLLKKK
Procedure, shortened: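 Substrate mix (RS peptide 100 uM, ATP 1 uM) dispensed, compound pinned in, then Clk4 added to 25 nM final. Incubated 4.5 h at RT; Kinase-Glo reagent added, luminescence read after 5 min.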

[15] = molecular target: Dual specificity protein kinase CLK4 (Homo sapiens) (UniProt Q9HAZ1); assay: qHTS Assay for Inhibitors of CDC-like Kinase 4 (ADP-Glo Assay) (AID 1771); settings: recombinant CLK4, ADP-Glo luminescence; series mostly up to 80 µM; further: on the % scale 0 is the no-effect control and ±100 the full control effect; nearly all actives have a fitted effect of over 70% in size
Procedure, shortened: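 25 nM Clk4, 100 uM RS peptide, 1 uM ATP (final); 2 mM MgCl2, 0.5 mM EGTA, 2.5 mM DTT, 0.01% Triton X-100; 1 hr RT. ADP-Glo readout: ATP depletion 45 min, conversion/luciferase 30 min, luminescence.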

[16] = molecular target: Dual specificity protein kinase CLK4 (Homo sapiens) (UniProt Q9HAZ1); assay: qHTS Assay for Inhibitors of CDC-like Kinase 4 (ADP-FP Assay) (AID 1795); settings: Transcreener ADP fluorescence polarization; series mostly up to 50 µM;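 further: recombinant human CLK4 phosphorylating RS repeat peptide at 1 µM ATP; on the % scale 0 is the no-effect control and ±100 the full control effect; nearly all actives have a fitted effect of over 60% in size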
Procedure, shortened: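 Clk4 6.25 nM; RS peptide 100 uM; ATP 1 uM; 25 mM Tris pH 7.5, 10 mM MgCl2; 1 h reaction. ADP detected via antibody/orange tracer FP displacement; TG003 positive control.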

[17] = Confirmatory qHTS for small molecule stabilizers of the endoplasmic reticulum resident proteome: Secreted ER Calcium Modulated Protein (SERCaMP) assay (AID 1508628); settings: SERCaMP secreted luciferase ER calcium/proteostasis reporter; series mostly up to 76.3 µM; further: nearly all actives have a fitted effect of over 40% in size; further: potency means the concentration at half of the fitted maximal effect
Procedure, shortened: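 GLuc-SERCaMP-expressing SH-SY5Y cells, pretreated 16 h with compound, are challenged with thapsigargin to empty ER calcium stores; after 4 h, coelenterazine is added directly to the medium and luminescence is imaged.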

[18] = molecular target: Ubiquitin carboxyl-terminal hydrolase 1 (Homo sapiens) (UniProt O94782); assay: Inhibitors of USP1/UAF1: Pilot qHTS (AID 504865); settings: purified USP1/UAF1, Ub-rhodamine cleavage fluorescence; series mostly up to 54.9 µM;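 further: rhodamine fluorescence freed from ubiquitin-rhodamine substrate followed over time; top concentration of the series differs between compounds; on the % scale 0 is the no-effect control and ±100 the full control effect; nearly all actives have a fitted effect of over 35% in size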
Ubiquitin carboxyl-terminal hydrolase 1 (Homo sapiens), sequence (O94782 whole entry, looked up): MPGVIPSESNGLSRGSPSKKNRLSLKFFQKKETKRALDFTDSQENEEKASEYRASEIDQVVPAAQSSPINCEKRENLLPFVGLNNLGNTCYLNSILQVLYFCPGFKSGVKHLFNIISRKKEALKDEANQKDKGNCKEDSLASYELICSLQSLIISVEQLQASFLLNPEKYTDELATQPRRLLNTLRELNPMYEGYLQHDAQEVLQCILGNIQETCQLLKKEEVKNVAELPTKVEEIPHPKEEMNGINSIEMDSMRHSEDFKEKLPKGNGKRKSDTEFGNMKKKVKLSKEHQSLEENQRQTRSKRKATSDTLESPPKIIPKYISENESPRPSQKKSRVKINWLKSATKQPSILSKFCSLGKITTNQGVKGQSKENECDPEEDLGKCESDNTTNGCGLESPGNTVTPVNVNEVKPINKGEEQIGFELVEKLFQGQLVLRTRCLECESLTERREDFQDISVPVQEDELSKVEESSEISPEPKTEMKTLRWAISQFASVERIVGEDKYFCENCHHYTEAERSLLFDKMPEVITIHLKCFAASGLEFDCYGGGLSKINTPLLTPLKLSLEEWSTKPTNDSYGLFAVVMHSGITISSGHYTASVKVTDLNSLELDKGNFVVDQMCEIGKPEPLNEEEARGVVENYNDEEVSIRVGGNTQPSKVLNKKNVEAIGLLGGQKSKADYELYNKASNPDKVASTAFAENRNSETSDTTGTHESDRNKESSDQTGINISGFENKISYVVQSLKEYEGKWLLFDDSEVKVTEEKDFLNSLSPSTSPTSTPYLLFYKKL
Procedure, shortened: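 In 50mM HEPES pH 7.8 containing 0.5mM EDTA, 1mM TCEP, 0.1 mg/ml BSA and 0.01% Tween-20, 1nM USP1/UAF1 is exposed to compound for 15 min, then Ub-Rho (150nM final) is added and fluorescence is read over time.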

[19] = measured here: cell count channel max response
[20] = measured here: lipid channel max response

Compound	Potency [1]	activity change, negative = inhibition [2]	Potency [3]	Potency [4]	outcome [5]	Potency [6]	activity change, negative = inhibition [7]	max response [7, 19]	max response [7, 20]	Potency [8]	max response [9]	activity change, negative = inhibition [10]	activity, negative = inhibition [11]	Potency [12]	Potency [13]	Potency [14]	Potency [15]	Potency [16]	Potency [17]	Potency [18]
O=C(c1cc(C(F)(F)F)cc(C(F)(F)F)c1)N1CCC2(CC1)CCN(c1ccccn1)CC2	10.2 µM (inactive)	-6.99% (inactive)	inactive	> 46 µM (inactive)	inactive	inactive	-8.11% (inactive)	10.4%	1.85%	inactive	25.1% (inactive)									
COc1ccc(-n2c(=O)cnc3cnc(N4CCNCC4)nc32)cc1	> 11.4 µM (inactive)	-7.32% (inactive)	12.6 µM (active)	> 46 µM (inactive)	inactive	inactive				inactive	4.18% (inactive)	0.78% (inactive)	-6.65% (inactive)	> 9.22 µM (inactive)						
O=c1cnc2cnc(N3CCNCC3)nc2n1Cc1ccc(F)cc1		-15.8% (inactive)	15.8 µM (active)	> 46 µM (inactive)	inactive	inactive	7.02% (inactive)	22.7%	28.6%	inactive			-2.57% (inactive)	> 9.22 µM (inactive)	inactive	inactive	inactive	inactive		
COCCn1c(=O)c(-c2ccc(OC)cc2)nc2cnc(N3CCNCC3)nc21	> 11.4 µM (inactive)			> 46 µM (inactive)	inactive	inactive				inactive				> 9.22 µM (inactive)	inactive				inactive	
COc1cccc(-c2nc(N3CCN(C)CC3)c3ccccc3n2)c1	> 11.4 µM (inactive)	11.5% (inactive)		> 46 µM (inactive)	inactive					inactive		12.1% (inactive)	-2.04% (inactive)	> 46 µM (inactive)		28.2 µM (active)		inactive	20 µM (active)	
O=c1c(-c2cccs2)nc2cnc(N3CCNCC3)nc2n1CCc1ccccc1	> 11.4 µM (inactive)	82.5% [activator] (active)		> 46 µM (inactive)		inactive				inactive				> 9.22 µM (inactive)		inactive		inactive	inactive	inactive
